RE007 growth inh: less growth of the S. pombe RE007 Vpr strain. S. pombe RE007 Vpr strain, BacTiter-Glo ATP luminescence, 24 h. 360,000 tested, 0.21% active. Potency, µM (titrated, usually from 92.2 µM), usual class: inhibitors; active = well fitted falling curve with a large enough effect; inconclusive = small, poorly fitted or top-dose-only effect; inactive = no such curve, though single readings can be large or run the other way; also: nearly all actives have a fitted effect of over 50% in size
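Fission yeast strain RE007, carrying one chromosomally integrated HIV-1 vpr copy, was seeded at OD 0.01 in PMG+AL medium with 23 nL pinned compound. After 24 h at 30 °C and 99% humidity, viability was read by BacTiter-Glo luminescence.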
CHX counter: counter-screen hit for Shiga toxin inhibitors, cycloheximide; cell reporter, cycloheximide protein synthesis inhibition counterscreen; 300,000 tested, 12% active; max response, %; AID 2314; in the data active = max response mostly above about 13%, no sharp cut-off; inactive = mostly below about 14%; also: read at 38.3 µM for the half of the compounds with a filed dose
Giardia FBPA inh: inhibitors of Giardia lamblia fructose-1,6-bisphosphate aldolase; AID 2451; A8B2U2; 290,000 tested, 0.71% active; Potency, µM (highest dose often 59.6 µM), hits mostly inhibitors; purified Giardia FBPA; also: nearly all actives have a fitted effect of over 55% in size
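Giardia FBPA (40 nM reagent) was preincubated 10 min at RT with compound (up to 57.5 uM final), then substrate plus GAPDH/TPI/NAD/arsenate coupling system with diaphorase/resazurin was added; resorufin fluorescence (525/598 nm) was read after 20 min.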
TbPYK inhibitor: T. brucei pyruvate kinase inhibition. Q57TT1. TbPYK enzyme, Kinase-Glo Plus ATP luminescence, 45 min. Potency, µM (top dose mostly 76.8 µM), most hits filed as inhibitors. 410,000 tested, 0.12% active; also: nearly all actives have a fitted effect of over 50% in size
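Screened from lowest to highest concentration, compounds were pinned into TbPYK/substrate mixtures, and ADP (130 uM final) was added. Plates sat at room temperature for 45 min prior to Kinase-Glo Plus detection by luminescence.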
Shiga toxin inh: inhibitors of Shiga toxin in Vero cells | Vero cells, Shiga toxin protein synthesis inhibition reporter | inhibition, % at 38.7 µM | 290,000 tested, 9.2% active | AID 2315; in the data active = inhibition mostly above about 28%, no sharp cut-off; inactive = mostly below about 43%
LmPK inh: LmPK (Leishmania mexicana) enzyme inhibition; purified LmPK, Kinase-Glo ATP luminescence, 1 h; Potency, µM (series often up to 57.5 µM), actives largely listed as inhibitors; 290,000 tested, 0.37% active; Q27686
Target sequence (Q27686 whole entry, looked up): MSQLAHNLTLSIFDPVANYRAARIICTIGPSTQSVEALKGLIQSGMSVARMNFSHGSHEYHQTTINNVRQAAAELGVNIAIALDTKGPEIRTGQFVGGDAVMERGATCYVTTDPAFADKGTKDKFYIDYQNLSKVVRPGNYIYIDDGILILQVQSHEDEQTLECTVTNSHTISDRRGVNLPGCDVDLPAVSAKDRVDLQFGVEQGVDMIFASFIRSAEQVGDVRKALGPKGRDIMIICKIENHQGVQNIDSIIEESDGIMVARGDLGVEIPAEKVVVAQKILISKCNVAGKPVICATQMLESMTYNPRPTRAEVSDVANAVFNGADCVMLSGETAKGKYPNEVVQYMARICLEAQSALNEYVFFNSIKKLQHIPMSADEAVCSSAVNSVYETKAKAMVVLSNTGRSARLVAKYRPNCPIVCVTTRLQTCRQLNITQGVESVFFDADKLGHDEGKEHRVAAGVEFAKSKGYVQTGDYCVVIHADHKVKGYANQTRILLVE
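0.1 nM LmPK, 0.5 mM PEP, 0.1 mM ADP; 50 mM imidazole pH 7.2, 7 mM MgCl2, 50 mM KCl; 1 h RT. Kinase-Glo luminescence readout, normalized to no-enzyme (full inhibition) and uninhibited wells.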
Numbers stand for hits; - = inactive; ? = inconclusive; . = no result given. This excerpt belongs to a sample that is enriched for hits. Unless noted, calls follow the shape of the dose curve; as a rule, active = well fitted curve in the direction sought with a large enough effect; inconclusive = small, poorly fitted or top-dose-only effect, or another doubt; inactive = no such curve, though single readings can be large; an effect the other way counts as inactive or inconclusive.

SMILES	RE007 growth inh	CHX counter	Giardia FBPA inh	TbPYK inhibitor	Shiga toxin inh	LmPK inh
COc1ccc(C(=O)Nc2ccc(C(=O)c3ccccc3)cc2)cc1	-	.	.	-	.	.
O=C(Nc1nccc(-c2cccs2)n1)c1cccs1	-	31	-	-	67	-
Cc1csc(NC(=O)CCCC(=O)c2ccccc2)n1	-	22.0	-	-	50.0	-
COCCN(C(=O)COC(=O)/C=C/c1ccc2ccccc2n1)c1c(N)n(Cc2ccccc2)c(=O)[nH]c1=O	-	11.0	-	-	-	-
COC(=O)c1ccccc1-n1cc2c(c1-c1cccc(C)c1)c(=O)n(C)c(=O)n2C	.	.	.	-	.	.
Cc1ccc(CC(=O)Nc2cccc(C)n2)cc1	-	33.3	-	-	69.0	-
S=C(CN1CCCC1=S)N1CCOCC1	-	.	.	-	.	.
Cc1noc(C)c1COC(=O)CNC(=O)c1cccc(F)c1	-	-	-	-	-	-
CNC1CCc2cc(OC)c(OC)c(OC)c2-c2ccc(OC)c(=O)cc21 (configuration not stated)	.	.	.	-	.	.
CCC(=O)Nc1cccc(-c2nnc(-c3ccccc3)o2)c1	-	.	.	-	.	.
CCOC(=O)C(N)CSC1CC(=O)N(c2ccc(C(=O)OC)cc2)C1=O (configuration not stated)	-	-	-	-	-	-
CC(C)Cn1c(N)c(C(=O)CSc2nncs2)c(=O)n(C)c1=O	-	.	.	-	.	.
Cc1ccc(-c2csc(NC(=O)CCCc3cccs3)n2)cc1	-	-	-	-	-	-
CC(C(=O)O)N1CCCCC1 (configuration not stated)	-	-	-	-	-	-
Cc1cccc(N2C(=O)/C(=C/c3ccccn3)SC2=S)c1	-	-	-	-	-	-
Cc1ccc2[nH]c(CSc3nnc(NC(=O)c4ccc(Cl)cc4)s3)cc(=O)c2c1	.	.	.	-	.	.
O=C(CN1CCOCCOCCOCCOCC1)Nc1ccccc1	-	26	-	-	48	-
CCCNC(=O)c1ccccc1NC(=O)c1nsc2ccccc12	.	.	.	-	.	.
CCn1nc(C)c(Br)c1-c1nc(CS(=O)(=O)c2ccc(F)cc2)no1	-	-	-	-	-	-
CCOc1cccc(C(=O)Nc2cccc(NC(=O)c3ccco3)c2)c1	-	25.3	-	-	-	-
CCOc1ccc(C(=O)CSc2nnc(N)s2)cc1	-	-	-	-	73	-
O=C1NC(=O)C(Cc2ccc(OCCN3COc4ccccc4C3=O)cc2)S1 (configuration not stated)	.	25	-	.	-	.
CC(=O)c1cnc(Nc2cccc(C)c2)s1	-	48	-	-	119	-
Cc1ccc(/C=N/Nc2nncn2N)cc1	-	-	?	-	-	-
COc1ccc(C(=O)NNC(=O)c2ccc(C(C)(C)C)cc2)cc1	-	-	-	-	-	-
SMILES	RE007 growth inh	CHX counter	Giardia FBPA inh	TbPYK inhibitor	Shiga toxin inh	LmPK inh
COc1nc(N)nc(NC23CC4CC(CC(C4)C2)C3)n1	-	15	-	-	21	-
CC(C)(C)c1csc(NC(=O)C2COc3ccccc3O2)n1 (configuration not stated)	-	42	.	-	87	-
O=C(Nc1ccc(OC(F)F)cc1)c1cc(S(=O)(=O)N2CCCCC2)ccc1N1CCOCC1	-	.	.	-	.	.
Cc1cc(Br)ccc1SCC(=O)N1CCN(S(=O)(=O)c2ccccc2)CC1	-	32.9	.	-	38.3	-
Cc1ccc(NC(=S)Nc2cccc(-c3n[nH]c(=S)o3)c2)cc1	-	32.4	-	-	40.2	-
Cn1c(SCC(=O)Nc2nccs2)nnc1C1CC1	-	-	-	-	-	-
Cc1c(-c2cc(Br)ccc2O)nc2cc3c(cc2c1C)OCO3	-	37.9	-	-	47.4	-
COc1ccc(N/C=C2\CCOC2=O)cc1	-	-	-	-	-	-
CCOC(=O)c1cnc2c(ccc3ccccc32)c1Nc1ccc(OC)cc1OC	.	.	.	-	.	.
O=C(Cn1c(-c2ccco2)nc2ccccc21)N1CCCCC1	-	-	-	-	-	-
CCOC(=O)c1ccccc1N/C=C/C(=O)c1ccccc1	-	.	.	-	.	.
O=C(Cn1c(=O)oc2ccccc21)c1ccccc1	-	-	-	-	-	-
CN(CC(=O)Nc1cccc(S(=O)(=O)NC2=NCCC2)c1)Cc1ccccc1Cl	-	.	.	-	.	.
CCCn1c(SCC(=O)N2CCCCC2)nnc1C(C)C	-	14.7	-	-	43.3	-
COCC(=O)N1CCC(Oc2ccc(C(=O)N3CCCCCCC3)cc2)CC1	-	-	-	-	-	-
CCn1cc(C(=O)NCCc2ccc(Cl)cc2)c(=O)c2cc(S(=O)(=O)N3CCOCC3)ccc21	.	.	.	-	.	.
O=C(c1cccc(F)c1F)N1CCCc2ccccc21	-	-	-	-	.	-
CCc1ccc(CN(C)C(=O)C2CCC(=O)N(CC3CCCCC3)C2)cc1 (configuration not stated)	-	38	-	-	-	-
Cc1ncoc1C(=O)N1CCc2c([nH]c3ccccc23)C1C1CCCCC1 (configuration not stated)	-	51.9	-	-	72.3	-
CC(C)c1ccc(NC(=O)CN2C(=O)CSc3ccc(S(=O)(=O)N4CCCC4)cc32)cc1	.	.	.	-	.	.
CCN(CC)CCNC(=O)C1CCN(c2cc(C)nc3c(-c4ccc(Cl)cc4)c(C)nn23)CC1	.	.	.	-	.	.
CCCN1CCC(=O)N([C@H](CSc2ccccc2)c2ccccc2)CC1	-	24	-	-	-	-
COc1ccccc1Nc1nc(-c2sc(NC(=O)c3cccc(Cl)c3)nc2C)cs1	.	13.7	-	.	-	-
c1ccc(-c2ccccc2OCCCN2CCOCC2)cc1	-	28	-	-	-	-
COc1ccccc1C(=O)Nc1ccc(NC(=O)c2ccco2)cn1	-	28	-	-	90	-
SMILES	RE007 growth inh	CHX counter	Giardia FBPA inh	TbPYK inhibitor	Shiga toxin inh	LmPK inh
CCOC(=O)c1c(/N=C/c2c(O)n(-c3ccccc3F)c(=S)[nH]c2=O)sc2c1CCCC2	-	-	17.7µM	-	-	-
Cc1ccc(NC2=C/C(=N/S(=O)(=O)c3cccs3)c3ccccc3C2=O)cc1C	.	31.4	?	-	50.2	-
O=C(c1ccc(O)cc1)c1ccc(O)cc1O	-	-	-	-	-	-
Cc1csc(N/N=C/c2ccc([N+](=O)[O-])cc2)n1	-	32	-	-	67	-
Cc1cc(C(=O)N/N=C/c2cccc([N+](=O)[O-])c2O)n[nH]1	-	18	?	-	-	-
Cc1ccc(Cl)c(OCC(=O)NC2CCN(Cc3ccccc3)CC2)c1	-	.	.	-	.	.
Cc1cccc(C(=O)O/N=C(\N)c2ccccn2)c1	?	-	-	?	-	?
Cc1ccc(CNc2ccc3c(c2)ncn3C)cc1	-	45.7	-	-	80.9	-

Compound activity deposited in PubChem BioAssay by National Center for Advancing Translational Sciences (NCATS).
